This note sets out measurements from PubChem BioAssay (EPA / NIEHS).

“And” between values parts separate entries of the source, which are not always exact repeats. Equal values may be shown once. Inconclusive results are not listed. More than one record can exist for a structure, and the calls need not agree. The source made the active and inactive calls. The calls were made as follows, unless noted: active = hit-call score of the fitted dose curve at least 0.9, where 1 is the maximum; inactive = score below 0.9.

The nature of assay [1]: ATG_ERE_CIS: Attagene CIS-FACTORIAL HepG2 Assay for Estrogen Response Element (ERE) (AID 2282940). To be noted: HepG2 ERE cis-reporter, Attagene RNA transcript; actives raise or lower the signal. Put shortly:
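Cells used were human hepatoma HepG2, transfected with multiple reporter transcription units under cis-regulatory promoters. Reporter mRNA, read 24 h post-dosing via fluorescent RT-PCR products on capillary electrophoresis, was fitted bidirectionally relative to DMSO.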

In assay [2] the target is Bile acid receptor (Homo sapiens) (UniProt Q96RI1). As to the kind of experiment: ATG_FXR_TRANS: Attagene TRANS-FACTORIAL HepG2 Assay for Farnesoid X Receptor (FXR) (AID 2282979; active = hit-call score of the fitted dose curve at least 0.9, where 1 is the maximum;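 also: hits raise reporter mRNA above DMSO so AC50 marks FXR activation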). To be noted: HepG2 Attagene TRANS FXR-GAL4 reporter transcription. In outline:
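Reporter transcripts from transfected HepG2 cells were measured 24 h after dosing, using RT-PCR with capillary electrophoresis of 6-FAM-labelled fragments. The read-out reflects activity of exogenous FXR-Gal4 chimera on GAL4-UAS units, with induction relative to DMSO.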

The target of assay [3] is Aryl hydrocarbon receptor (Homo sapiens) (UniProt P35869). In words: ATG_Ahr_CIS: Attagene CIS-FACTORIAL HepG2 Assay for human Aryl Hydrocarbon Receptor (Ahr) (AID 2282930). The note with it: HepG2 AhR cis-factorial reporter transcription; actives raise or lower the signal. In outline:
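Reporter mRNA levels, quantified by RT-PCR and fluorescent capillary electrophoresis, reflect endogenous AhR transcriptional activity in HepG2 cells carrying transfected cis-promoter reporter constructs. Readout at 24 h post-dose; gain or loss fitted against DMSO baseline.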

The nature of assay [4]: BSK_3C_TissueFactor: BioMAP Diversity Plus: 3C Assay for Tissue Factor Biomarker Activity (AID 2282997). The note with it: BioMAP 3C HUVEC, tissue factor biomarker readout; actives raise or lower the signal. Put shortly:
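Tissue factor on primary human umbilical vein endothelium was read by ELISA 24 h after dosing, gain or loss relative to DMSO. Cytotoxicity ran alongside via SRB (0.1%, TCA-fixed, 560 nm).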

Assay [5] is described as follows: BSK_3C_uPAR: BioMAP Diversity Plus: 3C Assay for Urokinase-type plasminogen activator receptor (uPAR) Biomarker Activity (AID 2282998). To be noted: BioMAP 3C HUVEC, uPAR biomarker ELISA; actives raise or lower the signal. Put shortly: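 Dose primary human umbilical vein endothelial cells, incubate 24 h, measure cell-surface uPAR by ELISA, then fit the signal in both directions against the DMSO negative control.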
Background: An ELISA detects its analyte on a solid surface through an enzyme-linked reagent.

Read-out in assay [6]: Interleukin-1 alpha (IL1a), IL1A (gene 3552)
In words: BSK_BE3C_IL1a: BioMAP Diversity Plus: BE3C Assay for Interleukin-1 alpha (IL1a) Biomarker Activity (AID 2283016). The note with it: primary human bronchial epithelial cells; actives raise or lower the signal. In outline:
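IL-1a measured by ELISA after 24 h treatment of human primary bronchial epithelial cells, with gain or loss of signal fitted versus DMSO. Parallel cultures stained with SRB gauge overt cytotoxicity.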

Read-out in assay [7]: Monocyte Chemoattractant Protein-1 (MCP1), CCL2 (gene 6347)
In words: BSK_3C_MCP1: BioMAP Diversity Plus: 3C Assay for Monocyte Chemoattractant Protein-1 (MCP1) Biomarker Activity (AID 2283017). The note with it: primary human endothelial cells (HUVEC); actives raise or lower the signal. Put shortly: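 MCP-1 was measured by ELISA 24 h after dosing in primary HUVEC 3C cultures and fitted in both directions relative to DMSO; cytotoxicity was checked by SRB total-protein staining in parallel wells.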

Read-out in assay [8]: Monocyte Chemoattractant Protein-1 (MCP1), CCL2 (gene 6347)
In words: BSK_4H_MCP1: BioMAP Diversity Plus: 4H Assay for Monocyte Chemoattractant Protein-1 (MCP1) Biomarker Activity (AID 2283018). To be noted: primary human endothelial cells (HUVEC); actives raise or lower the signal. In outline:
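ELISA of MCP-1 (CCL2) 24 h after chemical dosing of HUVEC in the BioMAP 4H system. Gain or loss versus DMSO fitted; parallel SRB staining (560 nm) tracked overt cytotoxicity.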

Read-out in assay [9]: Interleukin-8 (IL8), CXCL8 (gene 3576)
In words: BSK_3C_IL8: BioMAP Diversity Plus: 3C Assay for Interleukin-8 (IL8) Biomarker Activity (AID 2283020). To be noted: primary human endothelial cells (HUVEC); actives raise or lower the signal. Put shortly: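 IL-8 was measured by ELISA in HUVEC cultures 24 h after chemical dosing, with gain or loss of signal fitted relative to DMSO. Parallel SRB total-protein staining tracked overt cytotoxicity.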

Read-out in assay [10]: Monokine induced gamma interferon (MIG), CXCL9 (gene 4283)
As to the kind of experiment: BSK_3C_MIG: BioMAP Diversity Plus: 3C Assay for Monokine induced gamma interferon (MIG) Biomarker Activity (AID 2283021).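 As to AC50: MIG protein level measured by immunoassay in the treated endothelial cultures.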 The note with it: primary human endothelial cells (HUVEC); actives raise or lower the signal. In outline:
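ELISA measurement of MIG in human umbilical vein endothelial cells 24 h after treatment. Cytotoxicity tracked by SRB staining in parallel cultures; gain or loss of signal fitted relative to DMSO.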

The nature of assay [11]: BSK_3C_SRB: Viability Assessment in the BioMAP Diversity Plus: 3C Assay (AID 2283023).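 Also: fitted both ways against DMSO so a hit may be signal rise or drop.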 To be noted: primary human endothelial cells (HUVEC). Put shortly: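 Cytotoxicity readout in parallel HUVEC 3C cultures: after 24 h compound exposure, cells fixed with 10% TCA, stained with 0.1% SRB and read at 560 nm. Gain or loss relative to DMSO fitted.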
Read-out in assay [12]: Pselectin, SELP (gene 6403)
In words: BSK_4H_Pselectin: BioMAP Diversity Plus: 4H Assay for Pselectin Biomarker Activity (AID 2283026). The note with it: primary human endothelial cells (HUVEC); actives raise or lower the signal. In outline: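 ELISA of surface P-selectin on HUVEC, 24 h after dosing, with parallel SRB staining (0.1% after 10% TCA fixation, 560 nm) for overt cytotoxicity. Activity fitted in both directions relative to DMSO.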

Assay [13] in a line: BSK_4H_SRB: Viability Assessment in the BioMAP Diversity Plus: 4H Assay (AID 2283027).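 Also: cells exposed to compound for 24 h before staining.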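 As to AC50: curves fitted both ways versus DMSO so AC50 may be loss or gain.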 To be noted: primary human endothelial cells (HUVEC). In outline: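 Cytotoxicity read-out in primary human endothelial cells: after 24 h compound exposure, cells were TCA-fixed (10%), stained with 0.1% SRB and absorbance taken at 560 nm. Values fitted in both directions relative to DMSO.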

Read-out in assay [14]: Human Leukocyte Antigen - DR isotype (HLADR), HLA-DRA (gene 3122)
In words: BSK_BE3C_HLADR: BioMAP Diversity Plus: BE3C Assay for Human Leukocyte Antigen - DR isotype (HLADR) Biomarker Activity (AID 2283032). The note with it: primary human bronchial epithelial cells; actives raise or lower the signal. Put shortly:
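Cell-surface HLA-DR ELISA readout at 24 h after dosing in the BE3C primary human lung bronchial epithelial system; gain or loss of signal against DMSO, with parallel sulforhodamine B staining of total protein for overt cytotoxicity.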

Read-out in assay [15]: Plasminogen activator inhibitor-1 (PAI1), SERPINE1 (gene 5054)
In words: BSK_BE3C_PAI1: BioMAP Diversity Plus: BE3C Assay for Plasminogen activator inhibitor-1 (PAI1) Biomarker Activity (AID 2283037). To be noted: primary human bronchial epithelial cells; actives raise or lower the signal. Put shortly:
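PAI-1 was measured by ELISA in human primary bronchial epithelial cultures 24 h after chemical dosing, with cytotoxicity checked by SRB total-protein staining in parallel cultures. Activity was fitted in both directions relative to DMSO.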

Read-out in assay [16]: urokinase plasminogen activator (uPA), PLAU (gene 5328)
In words: BSK_BE3C_uPA: BioMAP Diversity Plus: BE3C Assay for urokinase plasminogen activator (uPA) Biomarker Activity (AID 2283038).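 As to outcome: uPA protein level quantified by ELISA in cell cultures; uPA read one day after compound addition.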 To be noted: primary human bronchial epithelial cells; actives raise or lower the signal. Put shortly: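 ELISA for uPA on human primary bronchial epithelial cultures 24 h post-treatment, gain or loss against DMSO. Parallel SRB staining (0.1% after 10% TCA fixation, 560 nm) assessed overt cytotoxicity.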

Read-out in assay [17]: Tissue plasminogen activator (tPA), PLAT (gene 5327)
In words: BSK_BE3C_tPA: BioMAP Diversity Plus: BE3C Assay for Tissue plasminogen activator (tPA) Biomarker Activity (AID 2283041).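 Also: tPA level quantified by ELISA one day after compound addition.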 The note with it: primary human bronchial epithelial cells; actives raise or lower the signal. In outline:
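tPA measured by ELISA 24 h after dosing human primary bronchial epithelial cells (BE3C system). Changes in either direction were fitted against DMSO. Parallel cultures were stained with SRB to flag overt cytotoxicity.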

Read-out in assay [18]: Macrophage colony-stimulating factor (MCSF), CSF1 (gene 1435)
As to the kind of experiment: BSK_CASM3C_MCSF: BioMAP Diversity Plus: CASM3C Assay for Macrophage colony-stimulating factor (MCSF) Biomarker Activity (AID 2283044).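 Also: M-CSF protein amount quantified by ELISA after 24 h exposure.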 To be noted: primary human coronary artery smooth muscle cells; actives raise or lower the signal.

Read-out in assay [19]: Interleukin-1 alpha (IL1a), IL1A (gene 3552)
In words: BSK_LPS_IL1a: BioMAP Diversity Plus: LPS Assay for Interleukin-1 alpha (IL1a) Biomarker Activity (AID 2283080). The note with it: primary human HUVEC with PBMC; actives raise or lower the signal. In outline: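 Readout is IL-1a level by ELISA, 24 h post-dose, fitted as gain or loss relative to DMSO. System: LPS-activated human primary co-culture of vascular endothelium and peripheral blood mononuclear cells, with parallel SRB total-protein cytotoxicity.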

Assay [20] in a line: BSK_LPS_PGE2: BioMAP Diversity Plus: LPS Assay for Prostaglandin E2 (PGE2) Biomarker Activity (AID 2283082).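 As to AC50: secreted prostaglandin E2 measured by ELISA in LPS-stimulated co-culture.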 The note with it: primary human HUVEC with PBMC; actives raise or lower the signal. Put shortly:
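PGE2 release measured by ELISA in an LPS-activated co-culture of human umbilical vein endothelial cells and peripheral blood mononuclear cells, read at 24 h post-dosing. DMSO served as baseline for bidirectional curve fitting.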

Aryl hydrocarbon receptor (Homo sapiens), sequence (P35869 whole entry, looked up): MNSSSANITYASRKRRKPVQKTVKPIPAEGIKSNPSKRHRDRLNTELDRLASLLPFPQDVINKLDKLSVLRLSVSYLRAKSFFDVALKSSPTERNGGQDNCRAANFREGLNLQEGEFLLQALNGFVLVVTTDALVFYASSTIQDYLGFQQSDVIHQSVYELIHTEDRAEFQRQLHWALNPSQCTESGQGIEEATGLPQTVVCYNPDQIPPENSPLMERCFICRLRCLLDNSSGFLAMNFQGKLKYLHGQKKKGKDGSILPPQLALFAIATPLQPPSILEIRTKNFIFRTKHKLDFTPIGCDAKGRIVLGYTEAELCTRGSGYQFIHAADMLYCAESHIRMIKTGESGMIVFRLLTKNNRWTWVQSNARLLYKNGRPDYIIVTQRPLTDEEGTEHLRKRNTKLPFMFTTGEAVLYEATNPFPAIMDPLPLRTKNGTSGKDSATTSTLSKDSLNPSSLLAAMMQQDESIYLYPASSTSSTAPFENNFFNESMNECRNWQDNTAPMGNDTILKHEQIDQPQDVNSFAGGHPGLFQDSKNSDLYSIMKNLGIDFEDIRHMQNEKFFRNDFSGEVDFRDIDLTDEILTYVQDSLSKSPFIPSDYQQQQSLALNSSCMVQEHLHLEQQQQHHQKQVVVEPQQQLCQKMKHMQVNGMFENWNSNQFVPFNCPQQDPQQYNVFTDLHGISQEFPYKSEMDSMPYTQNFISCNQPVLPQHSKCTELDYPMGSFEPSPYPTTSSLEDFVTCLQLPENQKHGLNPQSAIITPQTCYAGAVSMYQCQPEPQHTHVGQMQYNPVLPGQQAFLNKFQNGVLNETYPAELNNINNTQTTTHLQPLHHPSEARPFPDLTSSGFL
Bile acid receptor (Homo sapiens), sequence (Q96RI1 whole entry, looked up, the tested form may be a part): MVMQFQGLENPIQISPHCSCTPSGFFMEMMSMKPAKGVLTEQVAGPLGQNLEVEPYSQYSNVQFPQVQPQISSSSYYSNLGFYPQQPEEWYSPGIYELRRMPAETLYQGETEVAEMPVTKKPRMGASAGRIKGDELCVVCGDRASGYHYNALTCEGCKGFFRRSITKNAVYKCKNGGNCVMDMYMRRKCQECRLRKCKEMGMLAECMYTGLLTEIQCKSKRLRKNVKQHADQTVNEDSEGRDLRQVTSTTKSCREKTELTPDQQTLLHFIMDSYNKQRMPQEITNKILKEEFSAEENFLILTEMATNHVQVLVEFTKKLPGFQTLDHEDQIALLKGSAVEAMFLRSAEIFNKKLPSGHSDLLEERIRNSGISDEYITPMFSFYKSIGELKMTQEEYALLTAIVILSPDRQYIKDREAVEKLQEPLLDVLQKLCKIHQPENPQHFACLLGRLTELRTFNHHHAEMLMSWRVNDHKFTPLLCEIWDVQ

`C=C(Cl)CCl`: the call in [1] was inactive.
For the compound `CCCCOP(=O)(O)OCCCC`, the outcome in [1] and in [2] was inactive.
As for `CCCCOC(=O)CCC(=O)OCCCC`, the compound was classed as inactive in assay [3].
On to `C=CCN(CC=C)C(=O)C(Cl)Cl`, for which the compound was classed as inactive in [3], in assay [4], in assay [5], in assay [6], in assay [7] and in [8]. Also, the outcome in assay [9], in [10], in assay [11], in assay [12], in assay [13] and in assay [14] was inactive. Besides, the outcome in [15], in assay [16], in [17], in [18], in assay [19] and in assay [20] was inactive.
For `CCOP(=O)(OCC)OCC`, the compound was called inactive in [3].
For the compound `CC1(C)C(=O)NC(=O)NC1=O`, in [1], the result was inactive.
On to `CCCOC(=O)c1ccccc1C(=O)OCCC`, for which the half-maximal activity concentration (AC50) (as a rule, the concentration giving half of the maximal activity seen) in assay [1] is 49.8 µM (active); in assay [7], 20 µM (active); in assay [14], 0.274 µM (active). The compound was classed as inactive in assay [2], in assay [4], in [5], in assay [6], in [8] and in assay [9]. Moreover, the outcome in [10], in assay [11], in [12], in [13], in assay [15] and in assay [16] was inactive. The result in assay [17], in assay [18], in assay [19] and in assay [20] was inactive.
As to `CC(=O)c1cc2c(cc1C)C(C)(C)C(C)CC2(C)C` (configuration not stated), the result in assay [2] was inactive.
As for `O=C(O)c1cc[c]([Hg][Cl])cc1`, the compound was classed as inactive in [1].
For `N#CCCCCC#N`, the result in assay [4], in assay [5], in assay [6], in assay [7], in assay [8] and in assay [9] was inactive. Moreover, the result in [10], in [11], in [12], in assay [13], in assay [14] and in [15] was inactive. The result in [16], in assay [17], in assay [18], in [19] and in assay [20] was inactive.
Turning to `Oc1ccc(C2(c3ccc(O)cc3)c3ccccc3-c3ccccc32)cc1`, the call in assay [3], in [1], in assay [2], in assay [16], in assay [17] and in assay [19] was inactive. In assay [20], the outcome was inactive. Moreover, the AC50 in assay [4] was 12.7 µM (active) and 12.5 µM (active); in assay [5], 11.5 µM (active) and 9 µM (active); in assay [6], 5.35 µM (active) and 5.31 µM (active); in assay [7], 13.2 µM (active) and 12 µM (active); in assay [8] it was 13.2 µM (active) and 11.4 µM (active); in [9], 17.2 µM (active) and 20 µM (active). In addition, the AC50 in [10] is 16 µM (active) and 14.8 µM (active); in assay [11] it was 6.97 µM (active) and 8.38 µM (active); in assay [12], 3.01 µM (active) and 5.41 µM (active); in assay [13], 11.9 µM (active); in assay [14], 0.15 µM (active); in [15] it was 5.27 µM (active) and 5.31 µM (active). For the same compound, the AC50 in assay [16] is 0.15 µM (active); in assay [18] it was 11.1 µM (active) and 20 µM (active); in assay [19], 32.7 µM (active); in [20], 11.8 µM (active).
With `O=[N+]([O-])c1ccc(Cl)cc1`, the result in assay [4], in assay [5], in [6], in assay [7], in assay [8] and in assay [9] was inactive. The outcome in assay [10], in assay [11], in assay [12], in assay [13], in [14] and in assay [15] was inactive. Moreover, the outcome in assay [16], in assay [17], in assay [18], in assay [19] and in assay [20] was inactive.
